# Inconclusive results are not listed. Where a call stands in place of a potency, no number is given. Calls of active or inactive are those of the source. Unless noted, the call rests on the fitted dose curve.
# Tests used:
# [1] = Primary qHTS for Huh7 cytotoxicity: counterscreen for inhibitors of MERS-S pseudotyped particle cell entry (AID 1479147); settings: outcome: dose series up to 57.1 µM unless noted; further: potency means the concentration at half of the fitted maximal effect
# [2] = Primary qHTS for inhibitors of SARS-S pseudo-typed particle cell entry (AID 1479145); settings: outcome: dose series up to 57.1 µM unless noted; further: nearly all actives have a fitted effect of over 45% in size; further: potency means the concentration at half of the fitted maximal effect
# [3] = Primary qHTS for inhibitors of MERS-S pseudo-typed particle cell entry (AID 1479149); settings: outcome: dose series up to 57.1 µM unless noted; further: nearly all actives have a fitted effect of over 60% in size; further: potency means the concentration at half of the fitted maximal effect
# [4] = Primary qHTS for Vero E6 cytotoxicity: counterscreen for inhibitors of SARS-S pseudo-typed particle cell entry (AID 1479150); settings: outcome: dose series up to 57.1 µM unless noted; further: potency means the concentration at half of the fitted maximal effect
# [5] = Primary qHTS to identify inhibitors of SARS-CoV-2 cell entry (AID 1645846); settings: SARS-CoV-2 pseudovirus cell entry assay, luminescence; further: nearly all actives have a fitted effect of over 45% in size; further: potency means the concentration at half of the fitted maximal effect
# Summary of the method: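 HEK293 cells stably expressing human ACE2, pre-treated 1 h with compound, then infected with MLV particles pseudotyped with Wuhan-Hu-1 spike (C-terminal 19-aa truncation). Luciferase luminescence after 48 h at 37 °C, normalised to spike PP and bald PP.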
# [6] = Cytotoxicity counterscreen for inhibitors of SARS-CoV-2 cell entry (AID 1645845); settings: outcome: dose series up to 57.1 µM unless noted; further: nearly all actives have a fitted effect of over 50% in size
# Summary of the method: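 Counterscreen run in the same HEK293-ACE2 line as the pseudotyped-particle entry assay, without particles. Viability after 48 h at 37 C was read as ATP luminescence, scaled between cell-containing and cell-free wells.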
# [7] = target: Cytochrome P450 3A4 (Homo sapiens) (UniProt P08684); assay: qHTS Assay for Inhibitors and Substrates of Cytochrome P450 3A4 (AID 884; active means well fitted curve in the direction sought with a large enough effect; an effect the other way counts as inactive or inconclusive; further: nearly all actives have a fitted effect of over 50% in size)
# Chain of Cytochrome P450 3A4 (Homo sapiens) (P08684 whole entry, looked up): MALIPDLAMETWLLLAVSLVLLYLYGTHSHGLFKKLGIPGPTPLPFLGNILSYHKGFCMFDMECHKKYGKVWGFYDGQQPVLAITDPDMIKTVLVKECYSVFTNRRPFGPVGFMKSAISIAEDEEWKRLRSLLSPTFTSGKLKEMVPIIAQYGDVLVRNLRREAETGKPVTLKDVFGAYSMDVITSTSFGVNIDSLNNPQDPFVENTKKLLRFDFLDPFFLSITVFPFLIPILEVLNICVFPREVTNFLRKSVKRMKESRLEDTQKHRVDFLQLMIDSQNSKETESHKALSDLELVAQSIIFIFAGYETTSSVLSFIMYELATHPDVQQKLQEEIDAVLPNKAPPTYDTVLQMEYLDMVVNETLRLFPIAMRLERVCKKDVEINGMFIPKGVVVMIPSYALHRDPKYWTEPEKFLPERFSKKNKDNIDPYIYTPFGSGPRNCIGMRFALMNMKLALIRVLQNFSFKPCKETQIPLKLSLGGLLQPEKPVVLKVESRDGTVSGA
# Summary of the method: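 Luminescent readout of luciferin produced by CYP3A4 (20 nM) dealkylation of Luciferin-PPXE, 25 uM (its KM). NADPH-driven reaction ran 60 min at RT after 10 min compound preincubation; data scaled to 57 uM ketoconazole as 100% inhibition.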
# [8] = Confirmation and Secondary Assay for Modulators of Hemoglobin Beta Chain Splicing at IVS2 654 locus (AID 910; active means well fitted curve in the direction sought with a large enough effect; an effect the other way counts as inactive or inconclusive;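 further: HeLa cells stably carrying EGFP split by mutant beta-globin IVS2-654 intron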)
# Summary of the method: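 HeLa cells stably expressing EGFP interrupted by β-globin IVS2-654 intron, seeded overnight in Opti-MEM/2% FCS, then treated 2 days at 37 °C. Restored splicing read as total peak GFP intensity per well by laser scanning cytometry (488 nm excitation, 500–520 nm emission); 500 nM antisense PNA as control.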
# [9] = Confirmation and Secondary Assay for Modulators of Hemoglobin Beta Chain Splicing at IVS2 705 locus (AID 930; active means well fitted curve in the direction sought with a large enough effect; an effect the other way counts as inactive or inconclusive;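 further: HeLa cells stably expressing the EGFP-705 splicing reporter; GFP fluorescence per well restored by corrected splicing of the IVS2-705 intron in EGFP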)
# Summary of the method: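 HeLa IVS2-705 EGFP reporter cells, 500/well, compound 2 d at 37C; correct splicing yields fluorescent EGFP. Control: 500 nM antisense PNA. Read-out: total peak GFP intensity.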
# [10] = qHTS Assay for Lipid Storage Modulators (AID 1519); settings: Drosophila S3 cells, BODIPY lipid droplet/cell ratio, laser cytometry, cells loaded with oleic acid
# Summary of the method: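 Cells seeded at 5,000 per well were treated with compounds over a concentration series and loaded with oleic acid (400 uM, as added). Lipid droplet fluorescence (488 nm excitation, 500-530 nm channel) was read by laser-scanning cytometry and normalized to 20 uM Triacsin C.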
# [11] = target: Ubiquitin carboxyl-terminal hydrolase 1 (Homo sapiens) (UniProt O94782); assay: Inhibitors of USP1/UAF1: Pilot qHTS (AID 504865; active means well fitted curve in the direction sought with a large enough effect; an effect the other way counts as inactive or inconclusive;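 further: rhodamine fluorescence freed from ubiquitin-rhodamine substrate followed over time; top concentration of the series differs between compounds; nearly all actives have a fitted effect of over 35% in size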)
# Chain of Ubiquitin carboxyl-terminal hydrolase 1 (Homo sapiens) (O94782 whole entry, looked up): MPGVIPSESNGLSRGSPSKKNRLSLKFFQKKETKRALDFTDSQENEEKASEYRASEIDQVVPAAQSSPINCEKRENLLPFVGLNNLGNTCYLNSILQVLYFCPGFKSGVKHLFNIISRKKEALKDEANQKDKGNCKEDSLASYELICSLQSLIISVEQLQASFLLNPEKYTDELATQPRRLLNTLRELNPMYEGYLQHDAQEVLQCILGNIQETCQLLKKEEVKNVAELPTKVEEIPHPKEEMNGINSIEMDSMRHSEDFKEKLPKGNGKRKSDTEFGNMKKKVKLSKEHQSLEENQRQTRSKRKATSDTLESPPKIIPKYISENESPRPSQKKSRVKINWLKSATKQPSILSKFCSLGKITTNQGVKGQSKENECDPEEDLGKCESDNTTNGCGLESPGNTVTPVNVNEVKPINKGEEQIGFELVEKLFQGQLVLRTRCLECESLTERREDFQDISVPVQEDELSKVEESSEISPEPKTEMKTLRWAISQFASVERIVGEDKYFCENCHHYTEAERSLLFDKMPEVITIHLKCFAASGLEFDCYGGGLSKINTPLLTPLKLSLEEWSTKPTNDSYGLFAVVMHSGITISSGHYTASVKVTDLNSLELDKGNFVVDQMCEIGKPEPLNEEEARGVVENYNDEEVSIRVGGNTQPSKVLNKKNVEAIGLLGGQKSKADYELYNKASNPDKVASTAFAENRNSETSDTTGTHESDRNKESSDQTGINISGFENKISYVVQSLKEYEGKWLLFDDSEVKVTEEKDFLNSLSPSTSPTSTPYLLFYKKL
# Summary of the method: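 USP1/UAF1 complex at 1 nM preincubated 15 min at room temperature with compound, then Ub-Rho substrate added at 150 nM final. Fluorescence (480/540 nm) read kinetically in 50 mM HEPES pH 7.8, 0.5 mM EDTA, 1 mM TCEP, 0.1 mg/ml BSA, 0.01% Tween-20.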
# [12] = target: Glutathione peroxidase 1 (Homo sapiens) (UniProt P07203); assay: Primary qHTS Assay for Inhibitors of Recombinant Selenoprotein Glutathione Peroxidase 1 (GPX1) (AID 1845191; active means well fitted curve in the direction sought with a large enough effect; an effect the other way counts as inactive or inconclusive; further: nearly all actives have a fitted effect of over 65% in size)
# Chain of Glutathione peroxidase 1 (Homo sapiens) (P07203 whole entry, looked up): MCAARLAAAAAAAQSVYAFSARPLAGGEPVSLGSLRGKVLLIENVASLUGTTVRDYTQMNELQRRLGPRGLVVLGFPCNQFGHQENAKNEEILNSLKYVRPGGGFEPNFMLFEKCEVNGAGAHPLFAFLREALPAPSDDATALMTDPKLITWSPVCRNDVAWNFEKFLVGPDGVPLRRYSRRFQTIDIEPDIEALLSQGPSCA
# Summary of the method: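 GR-coupled readout: NADPH consumption tracked by fluorescence, ex 340/em 450 nm, at t=0 and after 15 min at RT. Final mix 10 nM GPX1, 1 mM GSH, 0.5 mM CHP, 0.5 mM NADPH, 100 nM GR, 0.01% BSA, following 30 min enzyme–compound preincubation.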
# [13] = target: Phospholipid hydroperoxide glutathione peroxidase GPX4 (Homo sapiens) (UniProt P36969); assay: Primary qHTS Assay for Inhibitors of Recombinant Selenoprotein Glutathione Peroxidase 4 (GPX4) (AID 1845192; active means well fitted curve in the direction sought with a large enough effect; an effect the other way counts as inactive or inconclusive; further: nearly all actives have a fitted effect of over 65% in size)
# Chain of Phospholipid hydroperoxide glutathione peroxidase GPX4 (Homo sapiens) (P36969 whole entry, looked up): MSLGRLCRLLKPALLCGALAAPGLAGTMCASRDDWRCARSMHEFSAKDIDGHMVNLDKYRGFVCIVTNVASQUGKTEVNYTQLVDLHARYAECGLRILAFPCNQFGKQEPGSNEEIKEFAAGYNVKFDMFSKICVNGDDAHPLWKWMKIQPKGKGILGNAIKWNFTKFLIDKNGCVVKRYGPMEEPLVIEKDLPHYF
# Summary of the method: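 Steps: GPX4 plus compound, 30 min RT; add GR/GSH/NADPH master mix; start with cumene hydroperoxide; read 340/450 nm fluorescence at 0 and 15 min. Finals were 200 nM GPX4, 1 mM GSH, 0.5 mM CHP, 0.5 mM NADPH, 100 nM GR.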
# [14] = Confirmatory qHTS to identify inhibitors of SARS-CoV-2 cell entry (AID 1645844); further: potency means the concentration at half of the fitted maximal effect; nearly all actives have a fitted effect of over 45% in size
# Summary of the method: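 HEK293-ACE2, overnight seeding; cpd 1 h, 37C/5% CO2; + SARS-CoV-2-S MLV PP (Wuhan-Hu-1, ΔC19); 48 h; Bright-Glo luminescence. Data normalised to S PP and bald PP wells.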
# [15] = VSVG counterscreen qHTS to identify inhibitors of SARS-CoV-2 cell entry (AID 1645847); further: potency means the concentration at half of the fitted maximal effect; nearly all actives have a fitted effect of over 65% in size
# Summary of the method: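 HEK293-ACE2 cells (Expi293F, human ACE2) pretreated 1 h with compound, then infected with MLV-based VSV-G pseudotyped particles for 48 h at 37 C; luciferase luminescence normalized to VSV-G PP and bald PP wells.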
# [16] = target: Cytochrome P450 2D6 (Homo sapiens) (UniProt P10635); assay: Cytochrome P450 family 2 subfamily D member 6 (CYP2D6) small molecule antagonists: luciferase biochemical (cell-free) qHTS assay (AID 1645840; active means well fitted curve in the direction sought with a large enough effect in the repeat runs; an effect the other way counts as inactive or inconclusive; further: nearly all actives have a fitted effect of over 55% in size; further: potency means the concentration at half of the fitted maximal effect)
# Chain of Cytochrome P450 2D6 (Homo sapiens) (P10635 whole entry, looked up): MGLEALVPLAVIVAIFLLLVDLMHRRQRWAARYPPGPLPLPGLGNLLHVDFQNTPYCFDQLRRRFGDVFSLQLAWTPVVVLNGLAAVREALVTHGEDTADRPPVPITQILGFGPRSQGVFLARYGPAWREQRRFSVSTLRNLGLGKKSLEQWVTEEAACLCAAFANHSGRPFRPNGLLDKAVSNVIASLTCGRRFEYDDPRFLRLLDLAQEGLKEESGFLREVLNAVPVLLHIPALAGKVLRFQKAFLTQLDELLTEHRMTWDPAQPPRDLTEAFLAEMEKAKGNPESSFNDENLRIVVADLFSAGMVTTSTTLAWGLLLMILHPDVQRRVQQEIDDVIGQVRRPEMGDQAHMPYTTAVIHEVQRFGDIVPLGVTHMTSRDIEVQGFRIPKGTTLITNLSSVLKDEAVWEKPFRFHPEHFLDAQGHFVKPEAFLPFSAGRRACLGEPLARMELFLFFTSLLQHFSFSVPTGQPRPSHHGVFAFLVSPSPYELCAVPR
# Summary of the method: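 P450-Glo CYP2D6 system: proluciferin substrate converted by enzyme to luciferin, read by luminescence proportional to activity. Enzyme-substrate mix with compound 10 min at room temperature, then NADPH regeneration 1 h before detection reagent.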
# [17] = target: Cytochrome P450 2C9 (Homo sapiens) (UniProt P11712); assay: Cytochrome P450 family 2 subfamily C member 9 (CYP2C9) small molecule antagonists: luciferase biochemical (cell-free) qHTS assay (AID 1645842; active means well fitted curve in the direction sought with a large enough effect in the repeat runs; an effect the other way counts as inactive or inconclusive; further: nearly all actives have a fitted effect of over 55% in size)
# Chain of Cytochrome P450 2C9 (Homo sapiens) (P11712 whole entry, looked up): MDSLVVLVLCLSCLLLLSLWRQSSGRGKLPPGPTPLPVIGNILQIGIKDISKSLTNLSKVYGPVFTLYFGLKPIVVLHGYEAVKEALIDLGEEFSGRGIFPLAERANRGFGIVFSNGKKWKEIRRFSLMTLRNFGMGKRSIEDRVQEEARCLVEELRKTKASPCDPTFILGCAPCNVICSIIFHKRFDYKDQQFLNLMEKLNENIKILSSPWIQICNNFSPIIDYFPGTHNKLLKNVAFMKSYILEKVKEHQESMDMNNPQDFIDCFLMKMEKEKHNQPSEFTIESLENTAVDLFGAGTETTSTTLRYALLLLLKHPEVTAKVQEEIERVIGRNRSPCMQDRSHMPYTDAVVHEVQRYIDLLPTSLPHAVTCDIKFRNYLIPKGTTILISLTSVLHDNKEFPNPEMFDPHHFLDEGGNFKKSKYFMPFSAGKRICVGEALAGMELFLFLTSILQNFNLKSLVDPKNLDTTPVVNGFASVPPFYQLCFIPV
# Summary of the method: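 P450-Glo CYP2C9 system: proluciferin substrate with enzyme in mix containing 0.4% BSA, 10 min at room temperature, then NADPH regeneration solution added and incubated 1 h at 37C. Detection reagent stopped reaction; luminescence read after 20 min as RLU.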
# [18] = activity change, negative = inhibition: at 57.1 µM (top of the series) unless noted, outcome: at 57.1 µM (top of the series) unless noted
smiles,measurement,setting,value
CCCCCCCCCCCCCC[n+]1ccc(C)cc1,Potency,[1],inactive
CN(C)C/C=C/C(=O)Nc1cc2c(Nc3ccc(F)c(Cl)c3)ncnc2cc1OC1CCOC1 (stereo not given),Potency,[2],10 µM (active)
same,Potency,[3],14.1 µM (active)
same,Potency,[4],10 µM (active)
same,Potency,[5]; [18],10 µM (active)
CCCCCCCCC=CCCCCCCCC(=O)NCCOC(=O)CC(C(=O)O)S(=O)(=O)O (stereo not given),Potency,[2],inactive
same,Potency,[4],inactive
same,Potency,[6],inactive
CNC(C)C(O)c1ccccc1 (stereo not given),Potency,[7],inactive
same,Potency,[8],inactive
same,Potency,[9],inactive
same,"activity change, negative = inhibition",[10]; at 57.5 µM (top of the series),8.05% (inactive)
same,max response,[10]; measured here: cell count channel max response,10.2%
same,max response,[10]; measured here: lipid channel max response,21.8%
same,Potency,[11],inactive
same,Potency,[1],inactive
same,Potency,[3],inactive
same,Potency,[4],inactive
same,Potency,[6],inactive
same,"activity change, negative = inhibition",[5]; [18],-30.3%
same,Potency,[12],inactive
same,Potency,[13],inactive
OCCN1CCN(CC/C=C2/c3ccccc3Sc3ccc(Cl)cc32)CC1,Potency,[1],22.4 µM (active)
Cc1ncc(COP(=O)(O)O)c(CN)c1O,Potency,[1],inactive
same,Potency,[3],inactive
same,Potency,[4],inactive
CCCOc1ccc2nc(NC(=O)OC)sc2c1,Potency,[1],inactive
same,Potency,[3],inactive
S=C1SCN(Cc2ccccc2)CN1Cc1ccccc1,Potency,[1],35.5 µM (active)
COc1cc([C@@H]2c3cc4c(cc3C(O[C@@H]3O[C@@H]5CO[C@@H](c6cccs6)OC5[C@H](O)[C@H]3O)C3COC(=O)[C@@H]32)OCO4)cc(OC)c1O (stereo not given in full),Potency,[2],1 µM (active)
same,Potency,[3],inactive
same,Potency,[14],0.0482 µM (active)
same,"activity change, negative = inhibition",[5]; [18],-95.7%
same,Potency,[15],0.0429 µM (active)
CCc1cc2c(cc1CC)CC(NC[C@H](O)c1ccc(O)c3[nH]c(=O)ccc13)C2,Potency,[2],inactive
same,Potency,[4],inactive
C[C@@]12CCCCC[C@@H](Cc3ccc(O)cc31)[C@H]2N,Potency,[16],16.9 µM (active)
same,Potency,[12],inactive
same,Potency,[13],inactive
NCCS[As](SCCN)c1ccc(Nc2nc(N)nc(N)n2)cc1,Potency,[16],inactive
same,Potency,[17],inactive
same,"activity change, negative = inhibition",[5]; [18],-25.6%
same,Potency,[12],inactive
CN(C)C(=O)c1cc2cnc(Nc3ccc(N4CCNCC4)cn3)nc2n1C1CCCC1,"activity change, negative = inhibition",[5]; at 27.1 µM (top of the series),-19.2%
same,"activity change, negative = inhibition",[5]; at 57.1 µM (top of the series),-45.9%

# From PubChem BioAssay (NCATS)
